From the antibiotic and cytotoxicity screens of Wong et al. (2023) come the findings set out here.

Molecules are shown by their SMILES. Screen size: about 39,000 compounds; about 3,300 (8.5%) were called active. This excerpt belongs to a sample that is enriched for actives.

This test concerns HepG2. The test is described as follows: cytotoxicity call (relative viability < 0.9). The note with it: 10 µM.
In the case of `Cc1[nH]c2ccccc2c1C(=O)CSc1ccc(Cl)cc1`, the cytotoxicity call is “inactive”. As for `C=CC[C@@H](CC(=O)NCCO)C(=O)N[C@H](COC(=O)[C@H](CC=C)CC(=O)OC(C)(C)C)Cc1c[nH]c2ccccc12`, the entry is “inactive”; as for `O=C(O)/C=C\C(=O)NCc1ccccc1`, “inactive”. As for `C[C@@H]1CCCCO[C@H](CN(C)C(=O)c2ccccc2)[C@@H](C)CN([C@H](C)CO)C(=O)c2cc(NC(=O)Nc3ccccc3)ccc2O1`, the entry is “inactive”; as for `C[C@H](CO)N1C[C@H](C)[C@@H](CN(C)Cc2ccc(Oc3ccccc3)cc2)Oc2ccc(NC(=O)Nc3ccccc3)cc2CC1=O`, “inactive”; as for `C[C@@H]1CCCCO[C@H](CN(C)Cc2ccc3c(c2)OCO3)[C@@H](C)CN([C@@H](C)CO)C(=O)c2cc(NC(=O)Nc3ccccc3)ccc2O1`, “inactive”. The result for `C[C@@H]1CN([C@H](C)CO)C(=O)c2cccc(NC(=O)Nc3ccc(F)cc3)c2O[C@H]1CN(C)Cc1ccc(C(F)(F)F)cc1` reads “inactive”; that for `COc1ccc(COCC23Oc4ccccc4[C@H]([C@H]2COC(=O)NCCCCCC(=O)NO)n2c(c4c(c(C(C)=O)c2=O)C(=O)N(C)C4=O)N3C)cc1`, “inactive”; that for `O=C(C[C@H]1C[C@H]2c3cc(NS(=O)(=O)c4ccc(F)cc4)ccc3O[C@H]2[C@@H](CO)O1)NCc1cccnc1`, “inactive”. Turning to `Cc1noc(C)c1NC(=O)N(C)C[C@H]1OCCCC[C@@H](C)Oc2ccc(NS(=O)(=O)c3cccs3)cc2C(=O)N([C@@H](C)CO)C[C@@H]1C`, the cytotoxicity call was “inactive”. As for `CCOC(=O)[C@H]1C/C=C/C[C@H](C(=O)OCC)C(=O)O[C@H]2[C@@H](OC)O[C@H](CO)[C@@H](OC(=O)Nc3cccc(F)c3)[C@@H]2OC1=O`, the entry is “active”; as for `C[C@@H]1CCCCO[C@H](CN(C)Cc2ccccc2)[C@@H](C)CN([C@H](C)CO)C(=O)c2cc(NC(=O)NC3CCCCC3)ccc2O1`, “inactive”. The result for `CN1C(=O)[C@@H]2[C@@H]3C[C@H]4[C@@H](O[C@H]1[C@H]42)[C@H]3O` reads “inactive”. As for `C[C@@H]1CN([C@H](C)CO)C(=O)c2cc(NC(=O)Nc3ccc(C(F)(F)F)cc3)ccc2O[C@H]1CN(C)C(=O)Nc1ccc2c(c1)OCO2`, the entry is “inactive”; as for `CC(=O)N1[C@@H]2Cn3c(ccc(-c4ccccc4)c3=O)[C@H]1[C@@H](C(=O)NCCCN1CCOCC1)[C@@H]2CO`, “inactive”. In the case of `C[C@@H]1CN([C@H](C)CO)C(=O)c2cccc(NC(=O)Nc3ccc(F)cc3)c2O[C@H]1CN(C)CC1CCCCC1`, the cytotoxicity call is “inactive”. Turning to `CCN1CCN(C2=C(NS(=O)(=O)c3ccc(Br)s3)C(=O)c3ccccc3C2=O)CC1`, the cytotoxicity call was “active”. The result for `C[C@@H]1CN([C@@H](C)CO)C(=O)Cc2cc(NC(=O)CCCCCC(=O)Nc3ccccc3N)ccc2O[C@@H]1CN(C)CC1CCCCC1` reads “active”; that for `Cc1ccc(S(=O)(=O)Nc2ccc3c(c2)C(=O)N([C@@H](C)CO)C[C@@H](C)[C@H](CN(C)CC2CCCCC2)OCCCC[C@H](C)O3)cc1`, “inactive”. The result for `C[C@H]1CN([C@@H](C)CO)C(=O)CCCn2cc(nn2)CO[C@@H]1CN(C)S(=O)(=O)c1ccc2ccccc2c1` reads “inactive”; that for `C[C@@H]1CCCCO[C@@H](CN(C)Cc2ccccc2)[C@@H](C)CN([C@H](C)CO)C(=O)c2cc(NC(=O)Nc3cccc4ccccc34)ccc2O1`, “inactive”. As for `C[C@@H]1CCCCO[C@H](CN(C)S(=O)(=O)c2ccccc2)[C@H](C)CN([C@H](C)CO)C(=O)c2cc(NC(=O)Nc3ccccc3)ccc2O1`, the entry is “inactive”; as for `C[C@@H]1CN([C@H](C)CO)C(=O)c2cc(NS(=O)(=O)c3ccc(F)cc3)ccc2O[C@@H](C)CCCCO[C@H]1CN(C)Cc1ccc2c(c1)OCO2`, “inactive”; as for `COc1ccc2c3c(n(c2c1)C)[C@@H](CO)N(CC1CCOCC1)C[C@]13CN(C1)C(=O)Cc1cccnc1`, “inactive”. In the case of `CCCCCCCCCCCCCCCC(=O)OC[C@@H](NC(=O)C(Cl)Cl)[C@H](O)c1ccc([N+](=O)[O-])cc1`, the cytotoxicity call is “inactive”.

`COc1ccc(C#Cc2ccc3c(c2)O[C@H](CN(C)S(=O)(=O)c2ccccc2F)[C@@H](C)CN([C@@H](C)CO)S3(=O)=O)cc1`: the cytotoxicity call was “inactive”. Take `C[C@@H]1CCCCO[C@@H](CN(C)Cc2ccc(Cl)c(Cl)c2)[C@H](C)CN([C@@H](C)CO)C(=O)c2cc(NS(=O)(=O)c3ccc(Cl)cc3)ccc2O1`: the cytotoxicity call is “active”.

Turning to `CNC(=O)[C@H]1O[C@@H](n2cnc3c(NCc4cccc(I)c4)ncnc32)[C@H](O)[C@@H]1O`, the cytotoxicity call was “inactive”.

On to `NCC[C@H]1CC[C@@H](NC(=O)Cc2ccncc2)[C@@H](CO)O1`, for which the cytotoxicity call is “inactive”.

Turning to `COC(=O)C[C@H]1O[C@]2(C(=O)N(Cc3ccccc3)c3ccc(I)cc32)[C@@H](C)[C@@H]1[Si](C)(C)c1ccc(OC)cc1`, the cytotoxicity call was “inactive”. As for `CC(=O)N1[C@@H](CO)[C@H](c2ccccc2)[C@@H]1CNC(=O)CN1CCOCC1`, the entry is “inactive”; as for `COC(=O)[C@@H]1[C@@H](c2ccc(OC)cc2)[C@H](C(=O)OC)S(=O)(=O)CS1(=O)=O`, “active”; as for `N#Cc1ccccc1C#CCO`, “inactive”. As for `C[C@@H]1CCCCO[C@H](CN(C)Cc2ccc(C(F)(F)F)cc2)[C@H](C)CN([C@@H](C)CO)C(=O)c2cc(NC(=O)CCCN(C)C)ccc2O1`, the entry is “active”; as for `C[C@@H]1CN([C@@H](C)CO)C(=O)c2cccc(NC(=O)c3cnccn3)c2O[C@H]1CN(C)C(=O)NC1CCCCC1`, “inactive”; as for `COc1ccc(S(=O)(=O)N(C)C[C@@H]2Oc3ccc(NC(=O)Cc4ccccc4)cc3CC(=O)N([C@H](C)CO)C[C@H]2C)cc1`, “inactive”. The result for `C=CC(=O)Nc1cccc(Nc2nc(Nc3ccc(NC4CN(CCF)C4)cc3OC)ncc2C(F)(F)F)c1` reads “active”; that for `Cn1cnc(S(=O)(=O)N2C[C@H](O)COC[C@@H]3O[C@H](CC(=O)NC4Cc5ccccc5C4)CC[C@H]32)c1`, “inactive”.

`COc1ccc(S(=O)(=O)Nc2cccc3c2O[C@@H](CN(C)S(=O)(=O)c2cccs2)[C@@H](C)CN([C@H](C)CO)C3=O)cc1`: the cytotoxicity call was “inactive”. As to `C=CCC[C@@H](Cc1ccc(F)cc1)C(=O)OC[C@H](Cc1c[nH]c2ccccc12)NC(=O)[C@H](CC=C)CC(=O)N(CCO)Cc1ccccc1`, the cytotoxicity call was “inactive”. For the compound `C[C@H](CO)N1C[C@H](C)[C@H](CN(C)Cc2ccc(Oc3ccccc3)cc2)Oc2ccc(NC(=O)CCC(F)(F)F)cc2C1=O`, the cytotoxicity call was “inactive”. With `C[C@H](CO)N1C[C@H](C)[C@@H](CN(C)S(=O)(=O)c2ccc(Cl)cc2)OCCCC[C@H](C)Oc2ccc(NC(=O)CCC(F)(F)F)cc2C1=O`, the cytotoxicity call was “inactive”.
